# Data published in PubChem BioAssay (NCATS).
# Values joined by “and” are separate entries in the source; they are usually repeats but may differ in a detail not shown here. Equal entries are not always repeated. Inconclusive results are not listed. Active and inactive are the calls of the source. Calls follow the shape of the dose curve; as a rule, active = well fitted curve in the direction sought with a large enough effect; inconclusive = small, poorly fitted or top-dose-only effect, or another doubt; inactive = no such curve, though single readings can be large or run the other way.
# Experiment: qHTS Assay for Identifying Gametocytocidal Compounds (AID 743244);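 as to max response: actives lower the fluorescent signal which means gametocytes are killed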
# Conditions: P. falciparum 3D7 stage III-V gametocytes, alamarBlue, 72 h; max response: active compounds read low
# Outline: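 P. falciparum 3D7 stage III–V gametocytes (20,000 cells/well) were exposed to compounds for 72 h at 37 °C, 5% CO2. AlamarBlue was then added for 24 h; decreased resorufin fluorescence (Ex 525/Em 598 nm) indicated loss of viability.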
# % is scaled to controls: 0 for no effect and ±100 for the full control effect; potency is read from the fitted curve at half-maximal effect.
Structure (SMILES),max response,Potency
CCOC(=O)NC(O)C(Cl)(Cl)Cl (centres undefined),9.34% (inactive),
ClC1=C(Cl)C2(Cl)C(CBr)CC1(Cl)C2(Cl)Cl (centres undefined),-1.6% (inactive),
Cc1nnc2n1-c1sc(CCc3ccc(CC(C)C)cc3)cc1C(c1ccccc1Cl)=NC2C (centres undefined),-7.02% (inactive),
CCN(Cc1ccc(Cl)nc1)/C(=C/[N+](=O)[O-])NC,8.58% (inactive),
C[C@]12CC[C@H](O)CC1=CC[C@@H]1[C@@H]2CC[C@]2(C)C(=O)CC[C@@H]12,-7.96% (inactive),
CC[C@H]1C[C@@H]2C[C@H]3c4[nH]c5ccc(OC)cc5c4CCN(C2)[C@@H]13,5.97% (inactive),
NC(N)=NN=C(/C=C/c1ccc([N+](=O)[O-])o1)/C=C/c1ccc([N+](=O)[O-])o1,,7.94 µM (active)
C[C@H]1CNCCc2ccc(Cl)cc21,16.3% (inactive),
Oc1ccc2[nH]cc(CCCCN3CC=C(c4ccccc4)CC3)c2c1,-6.56% (inactive),
C[N+]1(CCC(C(N)=O)(c2ccccc2)c2ccccc2)CCCCC1,-5.02% (inactive),
Cc1ncc2n1-c1ccc(Cl)cc1C(c1ccccc1F)=NC2,-2.43% (inactive),
CC(C)=CCN1CC[C@@]2(C)c3cc(O)ccc3C[C@@H]1[C@@H]2C,-13.8% (inactive),
Cc1c(Cl)c(=O)oc2cc(OP(=O)(OCCCl)OCCCl)ccc12,22.1% (inactive),
CC(C)=C[C@@H]1[C@@H](C(=O)OCc2coc(Cc3ccccc3)c2)C1(C)C,-1.71% (inactive),
CN(C)C(=S)SC(=S)N(C)C,,0.794 µM (active)
c1cc2c(c(N3CCNCC3)c1)OCCO2,-8.91% (inactive),
COc1cc(CC(C)N)c(OC)cc1Br (centres undefined),-17.7% (inactive) and 14.6% (inactive),

Structure (SMILES),max response,Potency
COP(=S)(OC)Oc1ccc(S(N)(=O)=O)cc1,5.01% (inactive),
Clc1ccc(CO/N=C(\Cn2ccnc2)c2ccc(Cl)cc2Cl)c(Cl)c1,,10 µM (active)
CC(C)[N+](C)(CCC(C(N)=O)(c1ccccc1)c1ccccc1)C(C)C,0.0209% (inactive),
C[C@@H]1O[C@@H](O[C@@H]2C=C3CC[C@@H]4[C@H](CC[C@]5(C)[C@@H](c6ccc(=O)oc6)CC[C@]45O)[C@@]3(C)CC2)[C@H](O)[C@H](O)[C@H]1O,11.2% (inactive),
c1ccc2nc(N3CCNCC3)ccc2c1,-4.39% (inactive),
CN1C[C@H](C(=O)N[C@]2(C)O[C@@]3(O)[C@@H]4CCCN4C(=O)[C@H](Cc4ccccc4)N3C2=O)C[C@@H]2c3cccc4[nH]cc(c34)C[C@H]21,,2.35 µM (active)
COc1cc(N)c(Cl)cc1C(=O)NC1CN2CCC1CC2 (centres undefined),-2.64% (inactive),
Cc1nc2ccccc2c(=O)n1-c1ccccc1Cl,1.05% (inactive),
O=C(N[C@@H]1N=C(c2ccccc2F)c2cccc3c2N(CC3)C1=O)c1cc2ccccc2[nH]1,-8.36% (inactive),
O=C1CC2(CCCC2)CC(=O)N1CCCCN1CCN(c2ncccn2)CC1,13.6% (inactive),
CCC1(c2cccc(O)c2)CCCCN(C)C1 (centres undefined),11.4% (inactive),
C#C[C@]1(O)C=C[C@H]2[C@@H]3CCC4=CC(=O)CC[C@@H]4[C@H]3CC[C@@]21CC,2.38% (inactive),
C[C@]12CC[C@H]3[C@@H](CCC4=CC(=O)CC[C@@H]43)[C@@H]1CC[C@@H]2O,-13.9% (inactive) and -1.26% (inactive),
CCCC[N+]1(C)[C@@H]2CC(OC(=O)[C@H](CO)c3ccccc3)C[C@H]1[C@@H]1O[C@@H]12 (some centres undefined),5.95% (inactive),
COc1cccc2c1C(=O)c1c(O)c3c(c(O)c1C2=O)C[C@@](O)(C(=O)CO)C[C@@H]3O[C@H]1C[C@H](N)[C@H](O[C@@H]2CCCCO2)[C@H](C)O1,,22.4 µM (active)
CN(C)CCc1c[nH]c2ccc(O)cc12,-10.2% (inactive),
COc1cc(C[C@@H](C)N)c(OC)cc1Br,0.803% (inactive),
